# A selection: hits, their analogues and other compounds. The true share with any hit is near 0.76%.
# FadD28 binding: inhibitors of FadD28 bisubstrate probe binding, primary screen, biochemical, fluorescence polarization, single point. 0.22% of 360,000 active. inhibition, % at 12.5 µM. AID 588549, 2011; in the data active = inhibition above about 8.5%, passing the limit was not always enough; inconclusive = no clear call, values can overlap the other calls
# PrP 5UTR inh: inhibition of PrP 5' UTR reporter expression; cell-based PrP 5' UTR mRNA reporter, plate reader; inhibition, % (test concentration not listed); 0.35% of 340,000 active; AID 488862, 2010; in the data active = inhibition above about 52%
# Mtb UGM inh: M. tuberculosis UGM enzyme inhibitors, primary screen, biochemical, fluorescence polarization, single point. UDP-galactopyranose mutase (Mycobacterium tuberculosis (strain ATCC 25618 / H37Rv)), …. purified UGM, fluorescence polarization probe displacement. inhibition, % at 10 µM. 0.06% of 320,000 active; in the data active = inhibition above about 10%, passing the limit was not always enough; inconclusive = no clear call, values can overlap the other calls
# Target sequence (P9WIQ1 whole entry, looked up): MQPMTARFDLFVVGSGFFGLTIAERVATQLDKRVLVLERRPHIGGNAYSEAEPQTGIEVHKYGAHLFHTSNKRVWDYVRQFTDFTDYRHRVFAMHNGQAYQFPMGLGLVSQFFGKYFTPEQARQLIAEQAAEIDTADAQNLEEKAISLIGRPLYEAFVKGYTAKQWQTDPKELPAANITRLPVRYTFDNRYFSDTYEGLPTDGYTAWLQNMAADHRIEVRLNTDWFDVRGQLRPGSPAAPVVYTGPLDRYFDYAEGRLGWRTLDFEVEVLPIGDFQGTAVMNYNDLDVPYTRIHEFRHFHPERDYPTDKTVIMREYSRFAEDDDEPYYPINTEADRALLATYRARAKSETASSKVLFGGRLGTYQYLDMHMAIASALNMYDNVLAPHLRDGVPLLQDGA
# Mtb bLac sens: beta-lactam sensitization of Mtb H37Rv, H37Rv. inhibition, % at 25 µM. M. tuberculosis H37Rv growth with meropenem, percent inhibition. 0.27% of 330,000 active; call rule not given here;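 note: growth measured after seven days incubation then overnight dye step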
# BH1578 lux ind: inducers of Vibrio cholerae quorum light production without autoinducers, primary screen, BH1578 luxS cqsA deficient, single point; V. cholerae BH1578 lux reporter, luminescence, 6 h; activation, % at 18.7 µM; 0.16% of 350,000 active; in the data active = activation mostly above about 9.7%, no sharp cut-off; inconclusive = no clear call, values can overlap the other calls; inactive = mostly below about 3.7%
# Rv3671c inh: Rv3671c serine protease inhibitors, primary screen, biochemical, fluorescence polarization, M. tuberculosis H37Rv; inhibition, % at 5.96 µM; 0.048% of 320,000 active; in the data active = inhibition above about 38%;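 note: extracellular domain of Rv3671c used as enzyme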
# PrP 5UTR single: prion 5' UTR mRNA inhibition, cherry-pick retest | AID 504592, 2011 | inhibition, % at 2.5 µM | cell-based prion protein 5' UTR reporter, plate reader | shares compounds with PrP 5UTR inh | 48% of 1,100 active; in the data active = inhibition above about 54%; inconclusive = no clear call, values can overlap the other calls
# A number is an active result; . = inactive; ? = inconclusive; / = no result given; ! = not active in a repeat.
SMILES,FadD28 binding,PrP 5UTR inh,Mtb UGM inh,Mtb bLac sens,BH1578 lux ind,Rv3671c inh,PrP 5UTR single
CC1CCCC=CC2CC(OC(=O)CN(C)C)CC2C(O)C=CC(=O)O1 (stereo not drawn),.,81,/,/,.,/,90
CN(CC(=O)Nc1cccc(F)c1)CC(=O)N(C)CC(=O)Nc1ccccc1Br,.,91,/,.,.,.,.
O=C(O)c1cc(-c2ccc(/C=C3\NC(=O)N(c4ccccc4)C3=O)o2)ccc1Cl,.,.,.,.,.,.,/
COc1ccc(C2=NS(=O)(=O)N(C)C(C(=O)N3CCCCC3C)=C2)cc1 (stereo not drawn),.,.,.,.,.,.,/
CC1=Nc2cc(C(=O)NCc3ccco3)ccc2Sc2ccc(C)cc21,.,61,.,.,.,.,88
COc1cc(C2c3[nH]c4ccccc4c3CC3COC(=O)N32)cc(OC)c1O (stereo not drawn),.,59,/,/,.,/,90
CCOC(=O)NC1CCc2cc(OC)c(OC)c(OC)c2-c2ccc(SC)c(=O)cc21 (stereo not drawn),.,58,/,/,.,/,86
NC(=O)c1nsc(C(=O)N(CC(=O)NCc2ccc3c(c2)OCO3)C2CCCC2)c1N,.,76,.,.,.,.,.
O=c1c2ccccc2sc2ccc(C#CC3(O)CCCCC3)cc12,.,92,.,.,.,.,86
O=C(NCc1ccc2c(c1)OCO2)c1cc(-c2ccccn2)nc2ccccc12,.,.,.,.,.,.,/
C[C@H]1CCC/C=C/[C@@H]2C[C@H](O)C[C@H]2[C@H](O)[C@H](S(=O)c2ccc(O)cc2)CC(=O)O1 (stereo partly drawn),.,86,/,/,.,/,69
OCCCNc1cc(-c2ccnc(Nc3cccc(Cl)c3)n2)ccn1,.,82,.,.,.,.,84
CCCCOC(=O)NC1CCc2cc(OC)c(OC)c(OC)c2-c2ccc(SC)c(=O)cc21 (stereo not drawn),.,.,/,/,.,/,/
COC(=O)C[C@H]1C[C@@H]2c3cc(NC(=O)NC4CCCC4)ccc3O[C@@H]2[C@@H](CO)O1,.,/,/,/,.,/,/
CN1CCc2c(c3ccccc3n2Cc2ccccc2)C1,.,58!,.,.,.,.,.
COc1ccc(NC(=O)CSCC(=O)Nc2ccc(S(=O)(=O)N3CCCCC3)cc2)cc1,.,.,.,.,.,.,/
Cn1nnc2cc(C(=O)NC3CCCCC3)ccc21,.,75,.,.,.,.,83
Cc1c(C(=O)N2CCCCC2)c(S(=O)(=O)N2CCN(c3ccc(Cl)cc3)CC2)c(C)n1C,.,.,.,.,.,.,/
CC(C)(C)C(=O)Nc1cccc(-c2nnc(-c3cccc(NC(=O)C(C)(C)C)c3)o2)c1,.,59,.,.,.,.,.
Cc1ccc2cc(CN(CCCO)S(=O)(=O)c3cccc4nsnc34)c(=O)[nH]c2c1,.,.,.,.,.,.,/
COc1cccc2oc3cc(C#CC4(O)CCCCC4)ccc3c(=O)c12,.,.,.,.,.,.,/
Nc1c(Cl)ncnc1Nc1ccc(C(=O)O)cc1,.,.,/,/,.,/,/
COCc1nc2ccccc2n1Cc1c(F)cccc1Cl,.,.,.,.,.,.,/
O=C(NCCc1ccccc1)c1ccc2nc(-c3ccco3)c(-c3ccco3)nc2c1,.,.,.,.,.,.,/
O=C(CCC1CCCN(Cc2cccc(Cl)c2)C1)NCc1ccccc1F (stereo not drawn),.,.,.,.,.,.,/
SMILES,FadD28 binding,PrP 5UTR inh,Mtb UGM inh,Mtb bLac sens,BH1578 lux ind,Rv3671c inh,PrP 5UTR single
CCCCN1C(=O)C(CC(=O)NCCN2CCOCC2)CC(C(=O)N(CC)CC)=C1C (stereo not drawn),.,/,/,/,.,/,/
C/C(=N\NC(=O)c1n[nH]c2c1CCC2)c1cccs1,.,76,.,.,.,.,73
CCCCCCC(N)CC(=O)O (stereo not drawn),.,.,/,/,.,/,/
O=C(Nc1c(-c2cccs2)nc2ccccn12)c1ccccc1F,.,82,.,.,.,.,.
O=c1c2ccccc2oc2cc(C#CC3(O)CCCCC3)ccc12,.,70,.,.,.,.,55
COC(=O)CCn1nnc(-c2ccc(C(C)C)cc2)n1,.,73,.,.,.,.,70
O=C(Nc1ccc(Cl)c(Cl)c1)N1CCCCCC1,.,.,.,.,.,.,/
COc1ccc(CNC(=O)c2ccc(CS(=O)(=O)Cc3ccccc3F)o2)cc1,.,.,.,.,.,.,/
Cn1c(CC(=O)NNC(=O)c2ccc(F)cc2F)nc2ccccc21,.,.,.,.,.,.,/
Cc1ccc(N2CCCCn3c2nc2c3c(=O)n(CC(=O)O)c(=O)n2C)cc1,.,58,.,.,.,.,.
COc1ccc(NC(=O)C2CC(=O)N/C(=N/NC(=O)c3ccc(Cl)cc3)S2)cc1 (stereo not drawn),.,.,.,.,.,.,/
C[C@H]1CCC/C=C/[C@@H]2C[C@H](O)C[C@H]2[C@@H](O)/C=C/C(=O)O1,.,86,/,/,.,/,91
CN1C(=O)C(CCC(=O)O)NC1=S (stereo not drawn),.,.,.,.,.,.,/
CCCSc1ccc2nc(-c3ccccc3)cn2c1,.,60,.,.,.,.,75
CN(C)c1ccc(P(=O)(CC(=O)N/N=C/c2ccc(C#N)cc2)OCCCl)cc1 (stereo not drawn),.,.,.,.,.,.,/
CCOC1=C2[C@@H](CN(S(=O)(=O)c3ccc(C)cc3)[C@H]2c2ccccc2Cl)[C@H]2C(=O)N(C)C(=O)[C@H]2C1,.,/,/,/,/,/,/
COc1ccccc1CCNC(=O)Nc1cccc([N+](=O)[O-])c1,.,.,.,.,.,.,/
CC(=O)Nc1ccc(CN2CCCC(CCC(=O)NCc3ccccc3F)C2)cc1 (stereo not drawn),.,80,.,.,.,.,.
CN(C)c1ccc(NC(=S)c2ccccn2)cc1,.,83,.,.,.,.,80
COc1cc2c(c(OC)c1OC)-c1ccc(O)cc1C(NC(C)=O)CC2 (stereo not drawn),.,73,/,/,.,/,87
CCOC(=O)N1CCN(S(=O)(=O)c2ccc(C(=O)NNc3nc4cc(C)cc(C)c4s3)cc2)CC1,.,.,.,.,.,.,/
Cc1nn(-c2nc3ccccc3[nH]2)c(=O)c2ccccc12,.,93,.,.,.,.,95
CC(Sc1nnc(C2CC2)n1C)C(=O)Nc1ccc2c(c1)CCC2 (stereo not drawn),.,.,.,.,.,.,/
Cc1ccccc1OCC(=O)OCC(=O)NCc1ccc2c(c1)OCO2,.,.,.,.,.,.,/
COc1ccc(-n2ncc3c(SCC(=O)N4CCN(c5ccccc5OC)CC4)ncnc32)cc1,.,64,.,.,.,.,.

# Screening data (PubChem BioAssay)
